Laboratory results taken from the supplement of paper PMC6555819.

How the values were obtained:
Test in all cases: PBM binding z-score (relative to random genomic background probes); higher = stronger binding; sequences stand for … in GC…GCGATTGACAGCGTAGAATGAAGG
[1] = tested on: PPARg:RXRa DBDmut IVT, anti-RXR (DBD mutation: RXRa K156A/R161A, NR concentration 270 nM, RXRa partner concentration 90 nM)
Summary of the method: (§1)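 Binding buffer was PBS pH 7.4 with 2% milk, 0.02% Triton X-100, 1 mM DTT, 0.2 mg/mL BSA and 0.4 mg/ml salmon testes DNA. In it, ligand-free nuclear receptor dimers were incubated 1 h on custom Agilent 4×180K protein-binding microarrays carrying double-stranded probes. Antibodies against each partner (one per run) detected binding, and z-scores were calculated against random background probes after regression normalization of scanned fluorescence.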

[2] = tested on: PPARg:RXRa IVT, anti-PPARg (NR concentration 270 nM, RXRa partner concentration 90 nM)
Summary of the method: as §1

[3] = tested on: PPARg DBDmut:RXRa IVT, anti-PPARg (DBD mutation: PPARg1 K132A/R137A, NR concentration 270 nM, RXRa partner concentration 90 nM)
Summary of the method: as §1

[4] = tested on: PPARg DBDmut IVT, anti-PPARg (DBD mutation: PPARg1 K132A/R137A, NR concentration 270 nM)
Summary of the method: as §1

[5] = tested on: PPARg homodimer (NR concentration 180 nM)
Summary of the method: as §1

[6] = tested on: PXR:RXRa (NR concentration 270 nM, RXRa partner concentration 90 nM)
Summary of the method: as §1

[7] = tested on: PXR homodimer (NR concentration 270 nM)
Summary of the method: as §1

[8] = tested on: RARa:RXR (NR concentration 270 nM, RXRa partner concentration 90 nM)
Summary of the method: as §1

[9] = tested on: RARa homodimer (NR concentration 270 nM)
Summary of the method: as §1

[10] = tested on: RARb:RXRa (NR concentration 270 nM, RXRa partner concentration 90 nM)
Summary of the method: as §1

[11] = tested on: RARb homodimer (NR concentration 270 nM)
Summary of the method: as §1

[12] = tested on: RARg:RXRa (NR concentration 270 nM, RXRa partner concentration 90 nM)
Summary of the method: as §1

[13] = tested on: RARg homodimer (NR concentration 270 nM)
Summary of the method: as §1

[14] = tested on: RXRa DBDmut IVT, anti-RXR (DBD mutation: RXRa K156A/R161A, NR concentration 90 nM)
Summary of the method: as §1

[15] = tested on: RXRa homodimer (NR concentration 180 nM)
Summary of the method: as §1

[16] = tested on: THRa:RXRa (NR concentration 90 nM, RXRa partner concentration 90 nM)
Summary of the method: as §1

[17] = tested on: THRa homodimer (NR concentration 90 nM)
Summary of the method: as §1

[18] = tested on: VDR homodimer (NR concentration 270 nM)
Summary of the method: as §1

Sequence	PBM binding z-score [1]	PBM binding z-score [2]	PBM binding z-score [3]	PBM binding z-score [4]	PBM binding z-score [5]	PBM binding z-score [6]	PBM binding z-score [7]	PBM binding z-score [8]	PBM binding z-score [9]	PBM binding z-score [10]	PBM binding z-score [11]	PBM binding z-score [12]	PBM binding z-score [13]	PBM binding z-score [14]	PBM binding z-score [15]	PBM binding z-score [16]	PBM binding z-score [17]	PBM binding z-score [18]
TTTAGTTGGTCACGGAGGTCACACACGACGGGTA	3.69	5.36	1.78	1.9	3.37	4.93	1.92	4.96	2.05	4.08	4.52	5.05	5.2	0.387	4.87	3.75	3.15	3.7
CGTCCAAGGTCAATGATAGGTCAGTGAAAGCATT	3.37	3.61	0.384	-0.272	6.66	5.17	1.58	6.7	1.7	5.31	4.99	7.81	7.06	3.55	6.04	4.03	2.44	2.61
GCCAGCAGGCCATTTGGGTCACTCAATGACGGGC	0.295	1.48	-0.593	-1.66	-0.218	0.499	0.123	0.783	-1.21	1.49	1.78	1.14	1.3	-0.31	0.736	1.8	0.516	0.49
CCTACTGGGCCAAGGTCAGTGATCAGTCAAAGCA	3.15	4.03	0.453	-1.43	1.3	1.14	-0.136	1.75	-0.243	2.89	2.89	2.37	2.48	-0.721	1.4	2.31	1.15	0.568
GCTGCTAGGTCAGGTTGGTCAGCTCACGGGTACG	3.01	2.19	-0.391	-0.956	0.943	0.37	0.00075	0.901	0.262	3.26	2.66	2.78	3.52	0.658	1.28	1.84	0.901	0.536
TAGCCTAGGTCATTGGGCCAGTCTAGTACGCATC	2.31	3.52	-0.286	-0.617	1.58	1.19	-0.0454	1.82	-0.767	3.53	2.48	3.76	3.79	1.52	2.52	2.67	0.501	0.896
TCTTGTCGATCAAAGGTTAAGAAAGCCGAAGCCT	1.37	2.3	-0.0137	0.486	0.668	1.62	-0.394	2.19	-0.0364	1.91	1.49	2.01	0.765	0.676	2.43	1.33	-0.0604	0.0763
CGGCCAAGGTCATAGGAGGTCAGTGAAGACAGAT	2.94	4.46	-0.828	-0.774	4.97	6.76	3.6	5.88	1.82	5.29	5.15	6.78	7.19	3.51	6.42	5.33	2.88	4.3
ATCTCTAGGTAAGCCTCAGTTCAGTGAAGAACGC	2.22	1.13	-0.0785	0.191	0.657	1.23	0.98	0.356	0.375	0.44	0.726	0.273	0.0936	0.247	0.103	0.985	1.15	1.21
GGAAGGAGGGCATTCGAGTTGATAGCATGGCGAT	3.26	2.42	-0.146	0.314	0.39	3.38	1.3	0.52	-0.113	1.56	1.15	0.897	1.34	1.47	0.679	2.83	0.445	2.01
ATCGAAAGGTCGAGGGGAGTATAGAGAAAGGGAA	0.44	1.72	1.88	1.27	1.83	2.27	0.897	3.24	1.45	3.97	2.84	4.18	4.21	1.4	3.94	2.05	0.272	0.958
CCTACTGGGCAACGAAAGGTCATTGATTCAGTGA	2.25	2.56	-0.412	0.102	3.81	5.18	1.89	5.49	2.52	3.96	4.44	4.88	4	0.496	4.73	3.09	0.612	2.35
TTACCAAGGTGAAAGGTGGTTGATGCACGCCTTG	3.12	3.55	-0.573	-0.258	0.847	0.419	-0.541	1.35	0.211	1.5	0.622	0.898	0.626	-0.437	1.61	1.73	0.529	-0.166
ACTAGCTGGCCAAGTTTGGGTCACTCAAACAAAG	-0.306	0.303	-0.848	-0.239	-0.138	0.38	-0.487	0.811	-1.29	1.08	1.35	0.786	0.564	-0.366	0.323	1.82	0.793	-0.123
